Results on 40 molecules are retold here after PubChem BioAssay (NCI).

The panel holds about 83,000 compounds, 20% with a hit somewhere; the sample as a whole holds those more often.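 Compound tested at a single concentration for 48 hours in 96-well plates; a percent growth value below 10 was scored as active.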 Calls of active or inactive are those of the source.

The subject of this assay is OVCAR-4 ovarian. The assay can be described thus: NCI-60 one-dose screen, 48 h (100 = growth as untreated, 0 = no growth, -100 = all killed). To be noted: 10 µM unless noted.
Consider `Nc1cc(C(=O)N/N=C\c2ccc(OC(F)F)c(OC3CCCC3)c2)nn1CC(O)c1ccccc1` (stereo not given), for which the growth is 91.4% (inactive).
The same measure for `Clc1ccc2[nH]cc(-c3nn4cc(-c5ccncc5)nc4s3)c2c1`: 43.2% (inactive); for `CN1CC[C@@H]2[C@@]3(C)CC[C@H](O)C(C)(C)[C@@H]3CC[C@@]2(C)[C@]2(C)CC[C@@]3(CO)CCC(C)(C)C[C@@H]3C12` (stereo not given in full): 96.7% (inactive); for `Brc1cc(-c2cc(-c3ccc4c(c3)OCCO4)[nH]n2)cs1`: 83.5% (inactive).
The same measure for `NS(=O)(=O)c1ccc(Nc2nc(Nc3ccccc3)nc(N3N=C(c4ccc(Cl)cc4)CC3c3ccc(Cl)cc3)n2)cc1` (stereo not given): 49.5% (inactive).
The same measure for `O=C(N/N=C\c1ccc([N+](=O)[O-])cc1)c1ccc2nc(-c3ccc(Br)cc3)[nH]c2c1`: 21.3% (inactive).
Turning to `O=C(/C=C/c1cccc(C(F)(F)F)c1)Nc1cccc(C(F)(F)F)c1`, the growth is 47.7% (inactive).
The same measure for `Brc1cccc(-c2cc(-c3ccc4c(c3)OC=CO4)[nH]n2)c1`: 82.1% (inactive); for `CCc1cc2c(cc1Cl)nc1c(=O)[nH]c(=O)nc-1n2CCOCC(C)C`: 44.1% (inactive).
Next, `CCCCSC1=C(Cl)CN(c2ccccc2)C1=O`: 107% (inactive).
`Brc1ccc(-c2cc(-c3ccc4c(c3)OC=CO4)n[nH]2)s1`: the growth is 88% (inactive).
The same measure for `O=c1c2cc(-c3ccc(F)cc3F)ccc2n(Nc2ccccc2)c(=O)n1-c1cccc(C(F)(F)F)c1`: 30.7% (inactive); for `CN1CCN(CCCCCC(=O)Nc2nc(-c3cccc(NS(=O)(=O)c4cccc5c(N(C)C)cccc45)c3)cs2)CC1`: 89.6% (inactive).
Next, `CCCCc1nc2c(N)nc3ccccc3c2n1Cc1cccc(CN)c1`: 53.6% (inactive).
The same measure for `CCCCCCCCCCCC(=O)NC(C)(C)C(=O)N1CCCC1C(=O)NC(C)(C)C(=O)NC(C)(C)C(=O)N1CCCC1C(=O)NC(C)(C)C(=O)NC(C)(C)C(=O)N1CCCC1C(=O)NC(C)C(=O)NCCC(=O)NC(C)C(=O)NC(C)(C)C(=O)NC(C)(C)C(=O)NC(C)(C)C(=O)NCCC(=O)NC(C)(C)C(=O)NC(C)(C)C(=O)NC(C)(C)C(=O)NC(C)C(=O)NCCC(=O)O` (stereo not given): -94.5% (active).
As for `NS(=O)(=O)c1ccc(Nc2nc(N/N=C/c3ccc4c(c3)OCO4)nc(Nc3ccccc3)n2)cc1`, the growth is 55.5% (inactive).
The same measure for `O=[N+]([O-])c1ccc(NC(=S)NNC(=S)Nc2ccc(Br)cc2)cc1`: 98.2% (inactive); for `Cc1cc(=O)[nH]c(O)c1C#N`: 98.3% (inactive); for `Cc1ccc(OCc2occc2C(=O)N2CCOCC2)cc1`: 103% (inactive).
Next, `O=C1C(SCc2ccccc2)=C(Cl)CN1c1ccccc1`: 103% (inactive); `COc1ccc(C2C(C#N)=C(/N=C/c3ccc(Cl)cc3)Oc3c2sc2c(C)cccc32)cc1` (stereo not given): 76.5% (inactive).
The same measure for `CN(C)CCNc1ccc2ncc(C#Cc3cncc(C(=O)Nc4ccc(CN5CCN(C)CC5)c(C(F)(F)F)c4)c3)n2n1`: -10.1% (active).
Turning to `CN1CCC[C@]2(C)[C@H]3CC[C@@H]4[C@@H]5[C@H]6OC[C@@]5(CCC6(C)C)CC[C@@]4(C)[C@]3(C)CC[C@H]2C1(C)C`, the growth is 86.9% (inactive).
Turning to `COc1ccccc1/C=C/C(=O)c1nnn(-c2ccc(F)cc2)c1C`, the growth was 59.2% (inactive).
The same measure for `CC(C)[C@H]1c2[nH]c3ccccc3c2C[C@H]2C(=O)N(CCCCCCC(=O)NO)CC(=O)N12`: 99.9% (inactive).
Next, `COC(=O)CCCNCCCn1ccc2cc(NCc3cccc(-c4ccccc4)c3C)ccc21`: 67.6% (inactive).
Next, `C=C(C=O)[C@@H]1CC[C@]2(C(=O)O)CC[C@]3(C)C(CC[C@@H]4[C@@](C)(CCC#N)[C@H](C(=C)C=O)CC[C@]43C)[C@@H]12` (stereo not given in full): 18.7% (inactive); `CC1(C)CC[C@]23CC[C@]4(C)[C@H](CC[C@@H]5[C@@]6(C)CC[C@H](NCO)C(C)(C)[C@@H]6CC[C@]54C)[C@H]2[C@H]1OC3`: 76.9% (inactive).
On to `O=C1/C(=C/C=C/c2ccco2)SC(=S)N1Cc1ccccc1`, for which the growth is 95.1% (inactive).
Next, `COc1ccc(/C=N/NC(=O)c2c(N)nn(C)c2Nc2ccccc2)cc1Oc1ccccc1`: 92.2% (inactive); `Cc1[nH]c(C(=O)Nc2ccc(S(=O)(=O)N3CCCCC3)cc2OCCOCCOCCOCCOCCOCCOCCOCCOCCOc2cc(S(=O)(=O)N3CCCCC3)ccc2NC(=O)c2[nH]c(C)c3c2CCCCC3=O)c2c1C(=O)CCCC2`: 12.5% (inactive).
Next, `COc1ccc(C(=NNS(=O)(=O)c2ccc(C)cc2)c2ccccc2)cc1OC`: 102% (inactive); `CNC(=O)c1cc(Oc2ccc3c(c2)sc2nc(-c4ccc(N(C)C)cc4)cn23)ccn1`: 70.7% (inactive); `CN1CCN(Cc2ccc(/C=N/Nc3ccnc4cc(Cl)ccc34)cc2)CC1`: 83% (inactive).
The same measure for `O=C1Nc2ccccc2/C1=N\c1nnc(-c2ccccc2)o1`: 98.7% (inactive); for `COc1ccc2c(c1)C=CC1(O2)Oc2ccc(OC)cc2C=C1C` (stereo not given): 74.6% (inactive).
As to `Cn1cc(-c2nn3cc(-c4ccncc4)nc3s2)c2cc(Br)ccc21`, the growth was 75.7% (inactive).
Next, `C#Cc1nc(/C=C/CCCCCCC(=O)NO)cs1`: 47.2% (inactive); `CC[C@]12CC(C(=O)OC)=C3Nc4ccccc4[C@@]34CCN(C14)[C@@H]1c3cc4c(cc3O[C@@H]1[C@H]2O)NC1=C(C(=O)OC)C[C@@]2(CC)C3N(CC[C@@]143)C[C@H]1O[C@H]12` (stereo not given in full): 33.2% (inactive).
For the molecule `O=C(CCCCCCN1CC(=O)N2[C@@H](C3CC3)c3[nH]c4ccccc4c3C[C@H]2C1=O)NO`, the growth is 97.6% (inactive).
